Laboratory results from PubChem BioAssay AID651813 (National Center for Advancing Translational Sciences (NCATS), 2012).
The whole screen tested about 2,100 compounds, of which about 1,100 (52%) were called active. Another 27% or so got no clear call; they are omitted. The set was probably picked from earlier hits. The list shows a part of the results. Unmarked numbers belong to inactive results. Calls come from the whole dose curve; as a rule, active = well fitted inhibition curve with a large enough effect; inconclusive = small, poorly fitted or top-dose-only effect; inactive = no such curve, though single readings can be large or run the other way.

Each compound was assayed against DNA dC->dU-editing enzyme APOBEC-3G (Homo sapiens) (UniProt Q9HC16) (assay: qHTS for inhibitors of Vif-A3G interactions: Cherry picks counterscreen). Settings: HeLa A3G-eYFP + Vif (tagged APOBEC3G with the HIV-1 protein that degrades it), eYFP fluorescence, 24 h.
Excerpt: The recent discovery and characterization of host restriction factors, which provide a potent defense to invading retroviruses, has provided new targets for antiviral drug development. APOBEC3G (A3G) and APOBEC3F (A3F) are potent cytidine deaminases that block HIV-1 replication; HIV-1 expresses the Vif protein, which counteracts A3G and A3F by binding to them and inducing their proteasomal degradation. The Vif-A3G and Vif-A3F interactions provide two potential targets for development of small molecules which can interfere with the ability of Vif to degrade A3G or A3F. […] To identify inhibitors that can interfere with Vif mediated degradation of A3G and A3F, we have developed Hela cell lines that stably express A3G or A3F tagged with eYFP at the C-terminal end (A3G-eYFP or A3F-eYFP, respectively) and Vif. In the absence of an inhibitor, Vif induces degradation of A3G-eYFP and A3F-eYFP, and the cells are not fluorescent. In the presence of an inhibitor, it is expected that Vif will be unable to degrade A3G-eYFP and/or A3F-eYFP, resulting in an increase in yellow fluorescence. In this counterscreen assay, Vif A3G was screened against the cherry picks ordered from the MLSMR. NIH Chemical Genomics Center [NCGC] NIH Molecular Libraries Probe Centers Network [MLPCN] MLPCN Grant: MH093245 Assay Submitter (PI): Vinay Pathak, National Cancer Institute
A3G-Vif cells were harvested from T225 flask and resuspended in phenol free OPTI-MEM medium with 5% FBS. Then 5 uL of 140,000 cells/mL resuspended cells was dispensed into each well of low base Aurora COC 1,536-well plates (black walled, clear bottom) using a Multidrop Combi dispenser. After overnight culture at 37 deg C with 5% CO2, a total of 23 nL of compounds at 5 selected concentrations from the NPC or positive control (2 mM stock of MG132) in DMSO was transferred to each well of the assay plate using a pintool (Kalypsys, San Diego, CA), and the plates were further incubated at 37 deg C with 5% CO2 for 24 hours. After that, the plates were measured on Acumen Explorer (TTP Lab Tech). The fluorescence was detected by 488 nm/Ex and […].
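Note: hits raise yellow fluorescence by blocking Vif-driven A3G-eYFP degradation; nearly all actives have a fitted effect of over 70% in size.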
Potency is the fitted concentration of half-maximal effect.
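Throughout, for max response: max response given as percent of control signal.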

Sequence of DNA dC->dU-editing enzyme APOBEC-3G (Homo sapiens) (Q9HC16 whole entry, looked up): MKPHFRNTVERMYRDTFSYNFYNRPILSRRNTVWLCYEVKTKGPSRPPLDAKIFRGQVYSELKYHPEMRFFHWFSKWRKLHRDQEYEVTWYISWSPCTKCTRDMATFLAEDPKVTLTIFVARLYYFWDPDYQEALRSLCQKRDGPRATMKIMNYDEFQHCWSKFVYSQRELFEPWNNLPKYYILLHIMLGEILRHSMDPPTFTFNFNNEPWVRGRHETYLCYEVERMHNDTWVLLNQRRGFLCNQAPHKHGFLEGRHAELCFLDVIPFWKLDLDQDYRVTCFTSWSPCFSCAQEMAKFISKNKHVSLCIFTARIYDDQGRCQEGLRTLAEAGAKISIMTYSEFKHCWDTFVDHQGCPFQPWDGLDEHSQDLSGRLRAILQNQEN

Which Potency does the source give for `CCn1c2ccccc2c2cc(NC(=O)CNCc3ccccc3OC)ccc21` here?
The Potency was 6.27 µM (active).

With `Cc1onc(-c2c(F)cccc2Cl)c1C(=O)O/N=C(\N)c1ccc([N+](=O)[O-])o1` as the compound, how does the max response read?
The max response was 19.3%.

Which Potency does the source give for `N#Cc1cccc(NC(=O)CSc2ccc3c4c(cccc24)C(=O)c2ccccc2-3)c1` here?
Its Potency is 4.61 µM (active).

For `CC1Sc2ccc(C(=O)NCc3ccccn3)cc2NC1=O` (stereo not drawn), which max response is on record?
Its max response is 3.16%.

How did the Potency turn out when `CCOc1ccc(NC(=O)Cn2c(=O)n(Cc3ccc(C(=O)NCc4ccc(C)cc4)cc3)c(=O)c3ccccc32)cc1` was run?
The Potency was 13 µM (active).

For `COc1ccc(C(=O)NC(=S)NCc2cccnc2)cc1Cl`, which max response is on record?
Its max response is -0.724%.

`COc1ccc(/C=C2/CSC/C(=C/c3ccc(OC)c(OC)c3)C2=O)cc1OC` was tested. Which Potency did it give?
The Potency was 5.59 µM (active).

`Cc1ccc(C(=O)NCCn2c(N)c(C#N)c3nc4ccccc4nc32)cc1` was tested. Which Potency did it give?
The Potency was 23.1 µM (active).

Which Potency does the source give for `CCc1ccc2nc(SCC(=O)Nc3ccccc3N3CCOCC3)c(C#N)cc2c1` here?
Its Potency is 1.64 µM (active).

For `CCOc1ccc2nc(N3C(=O)/C(=C/c4ccc(Cl)cc4)NC3=S)sc2c1`, which Potency is on record?
The Potency was 18.4 µM (active).

How did the max response turn out when `CC(C)(C)c1ccc(Oc2ccc(NC(=O)c3ccccc3C(=O)O)cn2)cc1` was run?
The max response was 6.3%.

With `C=CCN1C=CC(=C/C=C(/C#N)C(=O)OCC)C=C1` as the compound, how does the Potency read?
The Potency was 3.66 µM (active).

`CC(/C=N/NC(=O)c1cc(-c2ccc3ccccc3c2)n[nH]1)=C\c1ccco1` was tested. Which Potency did it give?
The Potency was 14 µM (active).

`CC(=O)n1c2ccccc2c2nc3ccccc3nc21` was tested. Which Potency did it give?
Its Potency is 2.59 µM (active).

`O=C1Nc2ccc(Br)cc2C12NNc1ccccc1O2` (stereo not drawn) was tested. Which Potency did it give?
The Potency was 15.8 µM (active).

How did the max response turn out when `CC(=O)Nc1ccc(NC(=O)C/C(C)=N/NC(N)=S)cc1` was run?
Its max response is 2.45%.

How did the Potency turn out when `COc1ccc(-c2ccc3c(c2)S(=O)(=O)c2cccc(C(=O)NCc4cccc(OC(F)(F)F)c4)c2C3=O)cc1OC` was run?
Its Potency is 3.26 µM (active).

With `COc1ccc(OC)c(S(=O)(=O)N/N=C\c2cn(CC(N)=O)c3ccccc23)c1` as the compound, how does the Potency read?
Its Potency is 15.8 µM (active).

How did the Potency turn out when `CCCN1CCc2c(sc(NC(=S)NC(=O)c3ccccc3)c2C#N)C1` was run?
Its Potency is 14.6 µM (active).

`Cc1ccc(C=Nc2ccccc2C(N)=O)s1` was tested. Which Potency did it give?
Its Potency is 2.5 µM (active).

With `Cc1cc(/C=C2\NC(=S)N(C)C2=O)ccc1N1CCCC1` as the compound, how does the Potency read?
The Potency was 5.59 µM (active).

Which Potency does the source give for `CCN(CC(=O)Nc1ccccc1-c1ccccc1)Cc1nc2ccccc2c(=O)[nH]1` here?
Its Potency is 12.5 µM (active).

`CCOC(=O)c1c(C)nc2sc(C(=O)Nc3ccc(OC)cc3)c(N)c2c1-c1ccc(OC)cc1` was tested. Which Potency did it give?
Its Potency is 1.98 µM (active).

Which Potency does the source give for `O=[N+]([O-])c1ccc(N/N=C/c2sc(N3CCOCC3)nc2-c2ccccc2)c(S(=O)(=O)Nc2ccccc2Cl)c1` here?
Its Potency is 2.91 µM (active).

How did the max response turn out when `C=CCNC(=O)C(C#N)c1nc2ccccc2nc1N1CCN(Cc2ccccc2)CC1` (stereo not drawn) was run?
Its max response is -10.2%.

Which Potency does the source give for `CCOc1ccc(CN2C(=O)c3ccccc3Sc3ccc(C(=O)O)cc32)cc1` here?
Its Potency is 4.61 µM (active).

`COc1cc(Cl)c(C)cc1Nc1nc2ccccc2nc1NS(=O)(=O)c1ccccc1` was tested. Which Potency did it give?
Its Potency is 20.6 µM (active).

For `COc1cc(C(=O)N/N=C/c2ccccn2)cc(OC)c1OC`, which Potency is on record?
Its Potency is 12.5 µM (active).
